Measurements taken from PubChem BioAssay (NCATS).
Inconclusive results are not listed. Calls of active or inactive are those of the source. Calls follow the shape of the dose curve; as a rule, active = well fitted curve in the direction sought with a large enough effect; inconclusive = small, poorly fitted or top-dose-only effect, or another doubt; inactive = no such curve, though single readings can be large; an effect the other way counts as inactive or inconclusive.

Columns and labels:
[1] = qHTS of pediatric cancer cell lines to identify multiple opportunities for drug repurposing: Primary screen for NB1643 cells (AID 1347099); also: nearly all actives have a fitted effect of over 50% in size
In short: (§1)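 Cells seeded at 500-1,000 cells/well in growth media, rested 5 hours at 37 degrees C, 5% CO2, then dosed; MIPE compounds at 11-point (from 0.78 nM) and NPC at 8-point (from 0.59 nM) final concentrations. Viability by CellTiter-Glo luminescence after 48 hours.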

[2] = qHTS of pediatric cancer cell lines to identify multiple opportunities for drug repurposing: Primary screen for LAN-5 cells (AID 1347100)
In short: (§2)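 Cells (500-1,000/well) in growth media were settled 5 h at 37 degrees C, then given compounds for 48 h. Viability was read as CellTiter-Glo luminescence. Primary runs used MIPE at 11 points (0.78 nM-46 µM) and NPC at 8 points (0.59 nM-46 µM); follow-ups used 11 points.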

[3] = qHTS of pediatric cancer cell lines to identify multiple opportunities for drug repurposing: Primary screen for BT-12 cells (AID 1347101); also: nearly all actives have a fitted effect of over 25% in size
In short: (§3)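 Cells (500-1,000/well) rested 5 h, then received compounds for 48 h; metabolically active cells were measured by CellTiter-Glo luminescence. Final concentrations spanned up to 46 µM (MIPE, 11-point) or 0.59 nM-46 µM (NPC, 8-point) in primary screens, 11-point in follow-ups.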

[4] = qHTS of pediatric cancer cell lines to identify multiple opportunities for drug repurposing: Primary screen for Rh18 cells (AID 1347102); also: nearly all actives have a fitted effect of over 65% in size
In short: as §2

[5] = qHTS of pediatric cancer cell lines to identify multiple opportunities for drug repurposing: Primary screen for OHS-50 cells (AID 1347103); also: nearly all actives have a fitted effect of over 40% in size
In short: as §3

[6] = qHTS of pediatric cancer cell lines to identify multiple opportunities for drug repurposing: Primary screen for RD cells (AID 1347104); also: nearly all actives have a fitted effect of over 55% in size
In short: as §1

[7] = qHTS of pediatric cancer cell lines to identify multiple opportunities for drug repurposing: Primary screen for MG 63 (6-TG R) cells (AID 1347105); also: nearly all actives have a fitted effect of over 50% in size
In short: as §1

[8] = qHTS of pediatric cancer cell lines to identify multiple opportunities for drug repurposing: Primary screen for control Hh wild type fibroblast cells (AID 1347106);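 also: series mostly up to about 46 µM; a drop in luminescence marks cytotoxicity and a rise apparent proliferation; nearly all actives have a fitted effect of over 55% in size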
In short: as §2

[9] = qHTS of pediatric cancer cell lines to identify multiple opportunities for drug repurposing: Primary screen for Rh41 cells (AID 1347108);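 also: series mostly up to about 46 µM; luminescence drop marks cytotoxic hits; nearly all actives have a fitted effect of over 70% in size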
In short: as §1

[10] = qHTS of pediatric cancer cell lines to identify multiple opportunities for drug repurposing: Primary screen for Rh30 cells (AID 1347107); also: series mostly up to about 46 µM; nearly all actives have a fitted effect of over 75% in size
In short: as §2

Measured: Potency

NC(=O)C1(N2CCCCC2)CCN(CCCC(=O)c2ccc(F)cc2)CC1
not listed: [10]
inactive: all other assays above

COc1ccc(C(=O)c2ccccc2)c(O)c1
not listed: [10]
inactive: all other assays above

COc1ccccc1N1CCN(CCCCNC(=O)c2ccc(-c3ccc(C(C)=O)cc3)cc2)CC1
inactive: all assays above

CC(C)Cn1cnc2c1c(=O)n(C)c(=O)n2C
not listed: [7]
inactive: all other assays above

COc1ccc2c(c1)c1c3n2CCN(C)C3=NCC1
not listed: [10]
inactive: all other assays above

CCOc1ccccc1OCCN[C@H](C)Cc1ccc(OC)c(S(N)(=O)=O)c1
inactive: all assays above

Clc1cccc(C(c2ccc3nc[nH]c3c2)n2ccnc2)c1 (stereo not drawn)
not listed: [7]
inactive: all other assays above

CC(=O)NO
not listed: [8]
inactive: all other assays above

CN(C)C(=O)Nc1ccc(Cl)c(Cl)c1
inactive: all assays above

O=C(O)CCC(=O)Nc1ccc(S(=O)(=O)Nc2nccs2)cc1
not listed: [8]
inactive: all other assays above

Nc1ccc(S(=O)(=O)Nc2cnc3ccccc3n2)cc1
inactive: all assays above

O=C1OC(CN2CCOCC2)CN1/N=C/c1ccc([N+](=O)[O-])o1 (stereo not drawn)
not listed: [8]
inactive: all other assays above

CC(C)(C)NC[C@H](O)COc1nsnc1N1CCOCC1
inactive: all assays above

Cc1cc(C)cc(OCC2CNC(=O)O2)c1 (stereo not drawn)
inactive: all assays above

OCc1ccccn1
not listed: [8]
inactive: all other assays above

CC(C)[C@@H]1CC[C@@H](C)CC1=O
inactive: all assays above

NC(=O)c1ccccc1O
not listed: [8]
inactive: all other assays above

CN(C)CCN1C(=O)c2ccccc2N(C)c2ccccc21
not listed: [8]
inactive: all other assays above

NCCNc1cccc2ccccc12
inactive: all assays above

O=C(O)C(Cc1cc(I)c(O)c(I)c1)c1ccccc1 (stereo not drawn)
inactive: all assays above

COc1cc(C(=O)NCc2ccc(OCCN(C)C)cc2)cc(OC)c1OC
inactive: all assays above

CC(C)CCCC(C)N (stereo not drawn)
inactive: all assays above

Cc1c[nH]c2ccccc12
not listed: [8]
inactive: all other assays above
